DT40 TDP1 CPT: DT40-hTDP1 cell growth loss with CPT; chicken DT40 Tdp1-/-;hTDP1 cells + 20 nM CPT, ATP luminescence, 48 h; Potency, µM (series often up to 46.2 µM), for the others: at the highest dose activity change, negative = growth inhibition, actives largely listed as inhibitors; 420,000 compounds, 12% hits; AID 686979; also: % is scaled to controls: 0 for no effect and ±100 for the full control effect; nearly all actives have a fitted effect of over 55% in size
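Chicken DT40 Tdp1-/- cells stably complemented with human TDP1 were seeded at 400 cells/well in medium containing 20 nM camptothecin, exposed to pin-transferred compounds, and grown at 37 °C for at least 48 hr. Viability was read as ATP luminescence.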
TGFb inhibitor: TGF-b pathway inhibition. HepG2 CAGA-GFP TGF-b/SMAD3 reporter, GFP fluorescence, 18 h; TGF-beta stimulated, 500 pg/mL final. Potency, µM (titrated, usually from 46.1 µM), without a hit: at the highest dose activity, negative = inhibition, most hits filed as inhibitors. 410,000 compounds, 1.2% hits; also: % is scaled to controls: 0 for no effect and ±100 for the full control effect; nearly all actives have a fitted effect of over 65% in size
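Inhibition of TGF-beta-driven CAGA-GFP reporter expression in HEPG2 cells is measured by cellular GFP fluorescence after 18 h stimulation with 500 pg/mL recombinant TGF-beta in 1% FBS medium at 37 degrees C.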
HT1080 IDH1KD tx: kills HT-1080 cells with IDH1 knockdown; 360,000 compounds, 2% hits; Potency, µM (doses to about 46.1 µM), for inactives: top-dose activity, negative = toxicity, actives largely listed as cytotoxic; HT-1080 IDH1 knockdown viability, ATP luminescence, 48 h;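 also: 0% = DMSO wells and -100% = cell-free medium wells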
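IDH1KD HT-1080 cells, 750/well, RPMI + 5% FBS; compound pinned after 2 h settling; 48 h, 37 °C; CellTiter-Glo luminescence; % activity normalised to DMSO and no-cell wells; curves fitted, classed by r2 and efficacy.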
HT1080NT lethal: kills 2HG-producing HT-1080-NT fibrosarcoma cells; HT-1080-NT fibrosarcoma viability, CellTiter-Glo ATP luminescence, 48 h; Potency, µM (highest dose often 46.1 µM), for the others: at the highest dose activity, negative = less viability, usual class: cytotoxic; 360,000 compounds, 1.6% hits; AID 686970;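 also: NT is the 2HG producing partner of a matched IDH1 knockdown line; 0% = DMSO-treated cells and -100% = media-only wells without cells; nearly all actives have a fitted effect of over 55% in size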
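Luminescent CellTiter-Glo readout after 48 hours of compound exposure at 37 degrees C defined viability of HT-1080-NT cells. Activity was normalized to DMSO wells and cell-free media wells; concentration-response curves were fitted and assigned curve classes.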
HepG2 tox: kills HepG2 cells in TGF-b inhibitor counter-screen; HepG2 CAGA-GFP viability, ATP luminescence, 18 h; 410,000 compounds, 0.76% hits; Potency, µM (series often up to 46.1 µM), inactives show at the highest dose activity change, negative = cytotoxicity, most hits filed as cytotoxic
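HepG2 CAGA-GFP cells (1000/well, DMEM with 1% FBS) received compound, then TGF-beta at 500 pg/mL final, and were incubated 18 hours at 37 degrees C. Viability was read by CellTiter-Glo luminescence. Media-only wells were set as complete cell-killing and DMSO as no toxicity.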
DT40 TDP1 no CPT: qHTS for Inhibitors of human tyrosyl-DNA phosphodiesterase 1 (TDP1): qHTS in cells in absence of CPT; DT40 Tdp1-/- hTDP1 cells, no CPT, ATP luminescence, 48 h; 420,000 compounds, 15% hits; Potency, µM (series often up to 46.2 µM), for the others: at the highest dose activity change, negative = growth inhibition, actives largely listed as inhibitors; also: % is scaled to controls: 0 for no effect and ±100 for the full control effect; nearly all actives have a fitted effect of over 55% in size
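Growth kinetics read by CellTiter-Glo luminescence after ≥48 hr at 37 °C. Cells: DT40 Tdp1-/- stably carrying human TDP1, 400 per well, compound exposure in the absence of CPT (DMSO vehicle).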
Active calls of the source: *; [ ] = dose if it differs, or a comment. An excerpt weighted towards active compounds, which were near 17% of everything screened. Calls follow the shape of the dose curve; as a rule, active = well fitted curve in the direction sought with a large enough effect; inconclusive = small, poorly fitted or top-dose-only effect, or another doubt; inactive = no such curve, though single readings can be large; an effect the other way counts as inactive or inconclusive. Potency is read from the fitted curve at half-maximal effect.

Screening Cc1cc(C)c2oc(C(=O)Nc3c(C)n(C)n(-c4ccccc4)c3=O)cc(=O)c2c1 returned DT40 TDP1 CPT 1%, TGFb inhibitor 25%, HepG2 tox 20% and DT40 TDP1 no CPT -10%.
For CCOC(=O)c1nn(-c2ccccc2)c(C#N)c1NC(=O)c1nn(CC)cc1Br the results were DT40 TDP1 CPT 15µM*, TGFb inhibitor inconclusive, HT1080 IDH1KD tx -4%, HT1080NT lethal -23%, HepG2 tox -34% and DT40 TDP1 no CPT 18µM*.
CCCCN1C(=O)C(=O)NC[C@@H]1Cc1ccc(O)cc1 was read as DT40 TDP1 CPT -1%, HT1080 IDH1KD tx 21%, HT1080NT lethal 22% and DT40 TDP1 no CPT -5%.
Screening CCOC(=O)C1CCCN(c2nc3c(S(=O)(=O)c4ccc(CC)cc4)nnn3c3ccc(Cl)cc23)C1 (centres undefined) returned DT40 TDP1 CPT inconclusive, TGFb inhibitor 0%, HepG2 tox -14% and DT40 TDP1 no CPT inconclusive.
Screening O=S(=O)(Cc1ccccc1)N1CCCC(c2nc(-c3ccc(F)cc3)no2)C1 (centres undefined) returned DT40 TDP1 CPT -26%, TGFb inhibitor inconclusive, HT1080 IDH1KD tx -10%, HT1080NT lethal -9%[9.24 µM], HepG2 tox -34% and DT40 TDP1 no CPT 18µM*.
`COc1ccc(OCc2cc(C(=O)NC(C)Cc3ccccn3)no2)c(Cl)c1` (centres undefined) gave DT40 TDP1 CPT inconclusive, TGFb inhibitor -13%, HT1080 IDH1KD tx -3%, HT1080NT lethal -4%, HepG2 tox -12% and DT40 TDP1 no CPT inconclusive.
Screening COC(=O)C1CCN(CCCOc2ccc(CN3CCN(c4ccc([N+](=O)[O-])cc4)CC3)cc2)CC1 returned DT40 TDP1 CPT -84%, TGFb inhibitor -1%, HT1080 IDH1KD tx inconclusive, HT1080NT lethal inconclusive, HepG2 tox -4% and DT40 TDP1 no CPT 21µM*.
Screening O=C(c1cc([N+](=O)[O-])ccc1N1CCCCC1)N1CCc2ccccc21 returned DT40 TDP1 CPT 15µM*, TGFb inhibitor 0%, HT1080 IDH1KD tx 2.3µM*, HT1080NT lethal inconclusive, HepG2 tox -3% and DT40 TDP1 no CPT 4.6µM*.
Screening COc1ccc(OC)c(/C=C/C(=O)NCCc2nc3ccccc3[nH]2)c1 returned DT40 TDP1 CPT 7.3µM*, TGFb inhibitor -9%, HT1080 IDH1KD tx -15%, HT1080NT lethal -1%, HepG2 tox -16% and DT40 TDP1 no CPT 12µM*.
For CCN(Cc1ccccc1)Cc1c(O)ccc2c(=O)c(-c3ccccc3Cl)c(C(F)(F)F)oc12 the results were DT40 TDP1 CPT 18µM*, TGFb inhibitor 11%, HepG2 tox -11% and DT40 TDP1 no CPT inconclusive.
Screening CCCNc1ncnc2nc[nH]c12 returned DT40 TDP1 CPT inconclusive, TGFb inhibitor -24%, HT1080 IDH1KD tx 2%, HT1080NT lethal 1%, HepG2 tox -33% and DT40 TDP1 no CPT -15%.
CC1(OC(=O)C2CCCC2)C(=O)C=C2C=C(c3ccsc3)N(CC3CC3)C=C2C1=O (centres undefined) was read as DT40 TDP1 CPT -13%, TGFb inhibitor inconclusive, HT1080 IDH1KD tx 1%, HT1080NT lethal 4%, HepG2 tox -17% and DT40 TDP1 no CPT inconclusive.
`CCOC(=O)c1c(NC(=O)Nc2ccc(F)cc2)sc(C(=O)N(C)C)c1C` gave DT40 TDP1 CPT inconclusive, TGFb inhibitor -18%, HepG2 tox -16% and DT40 TDP1 no CPT inconclusive.
CC(C)(C)OC(=O)NCc1ccc(NC(=O)c2nc[nH]c2C(=O)NCCCCCCNC(=O)c2[nH]cnc2C(=O)Nc2ccc(CNC(=O)OC(C)(C)C)cc2)cc1 was read as DT40 TDP1 CPT 5.8µM*, TGFb inhibitor inconclusive, HT1080 IDH1KD tx -2%, HT1080NT lethal 0%, HepG2 tox 21% and DT40 TDP1 no CPT 5.8µM*.
For O=[N+]([O-])c1ccc(COc2cccc(CN3CCCC3)c2)cc1 the results were DT40 TDP1 CPT inconclusive, TGFb inhibitor -18%, HT1080 IDH1KD tx 1%, HT1080NT lethal 7%, HepG2 tox -35% and DT40 TDP1 no CPT inconclusive.
For COc1c(C(CC(C)C)OC(C)=O)ccc2c1C(=O)OCc1cc(C)cc(O)c1O2 (centres undefined) the results were DT40 TDP1 CPT 9.2µM*, TGFb inhibitor inconclusive, HT1080 IDH1KD tx inconclusive, HT1080NT lethal -27%, HepG2 tox -55% and DT40 TDP1 no CPT 12µM*.
`O=C(COc1ccccc1C(=O)O)Nc1ccc(SC(F)F)cc1` gave DT40 TDP1 CPT 16µM*, TGFb inhibitor -3%, HT1080 IDH1KD tx 27%, HT1080NT lethal 24%, HepG2 tox -1% and DT40 TDP1 no CPT 16µM*.
Screening COCCNC(=O)c1c(NC(=O)c2cc(=O)c3cc(Cl)ccc3o2)sc2c1CCCC2 returned DT40 TDP1 CPT -9%, TGFb inhibitor 0%, HepG2 tox 10% and DT40 TDP1 no CPT -23%.
`CC1CCC(NC(=O)c2cc(S(=O)(=O)N3CCCCC3)ccc2N2CCOCC2)CC1` (centres undefined) gave DT40 TDP1 CPT inconclusive, TGFb inhibitor 12%, HT1080 IDH1KD tx 7%, HT1080NT lethal 2%, HepG2 tox 1% and DT40 TDP1 no CPT inconclusive.
For COc1ccccc1CN1CCCC(CN(CCN(C)C)C(=O)C2CCCC2)C1 (centres undefined) the results were DT40 TDP1 CPT -2%, TGFb inhibitor 1%, HT1080 IDH1KD tx -19%, HT1080NT lethal 1%, HepG2 tox 1% and DT40 TDP1 no CPT 1%.
CC[C@H]1OC(=O)[C@H](C)[C@@H](O[C@H]2C[C@@](C)(OC)[C@@H](O)[C@H](C)O2)[C@H](C)[C@@H](O[C@@H]2O[C@H](C)C[C@H](N(C)C)[C@H]2O)[C@](C)(O)C[C@@H](C)CN(C)[C@H](C)[C@@H](O)[C@]1(C)O was read as DT40 TDP1 CPT inconclusive, TGFb inhibitor 27%, HT1080 IDH1KD tx inconclusive, HT1080NT lethal inconclusive, HepG2 tox -5% and DT40 TDP1 no CPT -3%.
Screening O=C1S/C(=C\C=C\c2ccco2)C(=O)N1c1ccccc1 returned DT40 TDP1 CPT inconclusive, TGFb inhibitor inconclusive, HT1080 IDH1KD tx inconclusive, HT1080NT lethal inconclusive, HepG2 tox -15% and DT40 TDP1 no CPT 23µM*.
NS(=O)(=O)c1ccc(CCNCc2cc(Br)ccc2OCc2ccccc2F)cc1 was read as DT40 TDP1 CPT 5.8µM*, TGFb inhibitor inconclusive, HT1080 IDH1KD tx 23µM*, HT1080NT lethal inconclusive, HepG2 tox -85% and DT40 TDP1 no CPT 4.1µM*.

Compound activity from PubChem.
